# Experimental data from PubChem BioAssay AID1159580 (chemical genetic matrix, 2015).
# The whole screen tested about 5,500 compounds, of which about 2,000 (36%) were called active. Not shown: some 18% with an inconclusive outcome. This is one part of the list. Unmarked numbers belong to inactive results. No stated cut-off is given here; in the data, active means normalized growth mostly below about 0.91 (no sharp cut-off); inconclusive means no clear call, values can overlap the other calls; inactive means mostly above about 0.92.
# Assay: chemical genetic growth profiling, strain panel (AID 1159580);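 further: tested at 20 µM; growth read once vehicle control cultures reached saturation at 30 °C; 1 = growth at the plate median or of vehicle wells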
# Conditions: S. cerevisiae deletion strains, growth OD
# [1] = locus YJR075W, strain HOC1, stronger effect = lower value
# [2] = locus YMR263W, strain SAP30, stronger effect = lower value
# [3] = locus YNL153C, strain GIM3, stronger effect = lower value
# [4] = locus YPL055C, strain LGE1, stronger effect = lower value
# [5] = locus YDL101C, strain DUN1, stronger effect = lower value
# [6] = locus YHR030C, strain SLT2, stronger effect = lower value
smiles,measurement,setting,value
O=C1c2ccccc2-c2n[nH]c3cccc1c23,normalized growth,"locus YAL040C, strain CLN3, stronger effect = lower value",0.674 (active)
same,normalized growth,"locus YDR363W, strain ESC2, stronger effect = lower value",0.906
same,normalized growth,"locus YER002W, strain NOP16, stronger effect = lower value",0.982
same,normalized growth,[1],0.827 (active)
same,normalized growth,[2],0.981
same,normalized growth,[3],0.345 (active)
same,normalized growth,"locus YNL175C, strain NOP13, stronger effect = lower value",0.621 (active)
same,normalized growth,"locus YNL197C, strain WHI3, stronger effect = lower value",0.826 (active)
same,normalized growth,"locus YNL224C, strain SQS1, stronger effect = lower value",0.654 (active)
same,normalized growth,"locus YOR083W, strain WHI5 (second series), stronger effect = lower value",0.504 (active)
same,normalized growth,[4],0.727 (active)
N/C(=N/OC(=O)c1ccccc1)c1ccc(-c2csnn2)cc1,normalized growth,"locus YAL013W, strain DEP1, stronger effect = lower value",0.998
same,normalized growth,"locus YBR229C, strain ROT2, stronger effect = lower value",0.988
same,normalized growth,[5],0.984
same,normalized growth,"locus YDL134C, strain PPH21, stronger effect = lower value",1.01
same,normalized growth,"locus YDR150W, strain NUM1, stronger effect = lower value",0.965
same,normalized growth,"locus YEL061C, strain CIN8, stronger effect = lower value",0.991
same,normalized growth,"locus YGR078C, strain PAC10, stronger effect = lower value",1
same,normalized growth,[6],1.08
same,normalized growth,"locus YHR087W, strain rtc3, stronger effect = lower value",0.993
same,normalized growth,"locus YJL187C, strain SWE1, stronger effect = lower value",1.02
same,normalized growth,"locus YJR043C, strain POL32, stronger effect = lower value",1.01
same,normalized growth,[1],1.02
same,normalized growth,"locus YLR039C, strain RIC1, stronger effect = lower value",1.03
same,normalized growth,"locus YLR058C, strain SHM2 (second series), stronger effect = lower value",1
same,normalized growth,"locus YLR085C, strain ARP6, stronger effect = lower value",1.01
same,normalized growth,"locus YLR262C, strain YPT6, stronger effect = lower value",1.01
same,normalized growth,"locus YML094W, strain GIM5, stronger effect = lower value",0.993
same,normalized growth,"locus YMR219W, strain ESC1, stronger effect = lower value",1
same,normalized growth,[2],1.03
same,normalized growth,[3],1
same,normalized growth,"locus YNL298W, strain CLA4 (second series), stronger effect = lower value",1.01
same,normalized growth,"locus YNL322C, strain KRE1, stronger effect = lower value",1.01
same,normalized growth,"locus YNR030W, strain Alg12, stronger effect = lower value",1
same,normalized growth,"locus YOL006C, strain TOP1, stronger effect = lower value",1.07
same,normalized growth,[4],0.905
same,normalized growth,"locus YPL241C, strain CIN2, stronger effect = lower value",1
same,normalized growth,"locus YPR135W, strain CTF4, stronger effect = lower value",1.04
O=S(=O)(Oc1ccc(-c2csnn2)cc1)c1ccccc1Cl,normalized growth,"locus YAR019C, strain CDC15, stronger effect = lower value",0.965
same,normalized growth,"locus YBL105C, strain PKC1, stronger effect = lower value",0.98
same,normalized growth,"locus YBR135W, strain CKS1, stronger effect = lower value",0.966
same,normalized growth,"locus YBR136W, strain MEC1, stronger effect = lower value",0.963
same,normalized growth,"locus YBR160W, strain CDC28, stronger effect = lower value",0.971
same,normalized growth,"locus YDL017W, strain CDC7, stronger effect = lower value",0.974
same,normalized growth,"locus YDL028C, strain MPS1, stronger effect = lower value",0.968
same,normalized growth,[5],0.956
same,normalized growth,"locus YDL108W, strain KIN28, stronger effect = lower value",0.967
same,normalized growth,"locus YDL132W, strain cdc53, stronger effect = lower value",0.971
same,normalized growth,"locus YDL214C, strain PRR2, stronger effect = lower value",0.939
same,normalized growth,"locus YDR052C, strain DBF4, stronger effect = lower value",0.978
same,normalized growth,"locus YDR054C, strain cdc34, stronger effect = lower value",0.979
same,normalized growth,"locus YDR226W, strain ADK1, stronger effect = lower value",0.969
same,normalized growth,"locus YDR477W, strain SNF1, stronger effect = lower value",0.94
same,normalized growth,"locus YER123W, strain YCK3, stronger effect = lower value",0.915
same,normalized growth,"locus YER133W, strain GLC7, stronger effect = lower value",0.939
same,normalized growth,"locus YFL009W, strain cdc4, stronger effect = lower value",0.973
same,normalized growth,"locus YFL029C, strain CAK1, stronger effect = lower value",0.963
same,normalized growth,"locus YFR003C, strain YPI1, stronger effect = lower value",0.972
same,normalized growth,"locus YFR019W, strain FAB1, stronger effect = lower value",0.913
same,normalized growth,"locus YFR028C, strain CDC14, stronger effect = lower value",0.957
same,normalized growth,"locus YGR040W, strain KSS1, stronger effect = lower value",0.934
same,normalized growth,"locus YGR052W, strain FMP48, stronger effect = lower value",0.969
same,normalized growth,"locus YGR092W, strain DBF2, stronger effect = lower value",0.935
same,normalized growth,[6],0.907
same,normalized growth,"locus YHR079C, strain IRE1, stronger effect = lower value",0.929
same,normalized growth,"locus YHR082C, strain KSP1, stronger effect = lower value",0.948
same,normalized growth,"locus YHR205W, strain SCH9, stronger effect = lower value",0.946
same,normalized growth,"locus YIL147C, strain SLN1, stronger effect = lower value",0.968
same,normalized growth,"locus YJL095W, strain BCK1, stronger effect = lower value",0.936
same,normalized growth,"locus YJL128C, strain PBS2, stronger effect = lower value",0.938
same,normalized growth,"locus YJL157C, strain FAR1, stronger effect = lower value",0.947
same,normalized growth,"locus YJR016C, strain ILV3, stronger effect = lower value",0.978
same,normalized growth,"locus YJR066W, strain TOR1 (second series), stronger effect = lower value",0.909
same,normalized growth,"locus YJR066W, strain TOR1, stronger effect = lower value",0.921
same,normalized growth,"locus YKL048C, strain ELM1, stronger effect = lower value",0.988
same,normalized growth,"locus YKL067W, strain YNK1, stronger effect = lower value",0.933
same,normalized growth,"locus YKL101W, strain HSL1, stronger effect = lower value",0.951
same,normalized growth,"locus YKL193C, strain SDS22, stronger effect = lower value",0.967
same,normalized growth,"locus YKL203C, strain TOR2, stronger effect = lower value",0.989
same,normalized growth,"locus YLR113W, strain HOG1, stronger effect = lower value",0.854 (active)
same,normalized growth,"locus YLR133W, strain CKI1, stronger effect = lower value",0.947
same,normalized growth,"locus YLR403W, strain SFP1, stronger effect = lower value",0.927
same,normalized growth,"locus YML070W, strain DAK1, stronger effect = lower value",0.922
same,normalized growth,"locus YMR001C, strain CDC5, stronger effect = lower value",0.968
same,normalized growth,"locus YMR205C, strain PFK2 (second series), stronger effect = lower value",0.941
same,normalized growth,"locus YMR277W, strain FCP1, stronger effect = lower value",0.965
same,normalized growth,"locus YNL006W, strain LST8, stronger effect = lower value",0.981
same,normalized growth,"locus YNL020C, strain ARK1, stronger effect = lower value",0.973
same,normalized growth,"locus YNL161W, strain CBK1, stronger effect = lower value",0.969
same,normalized growth,"locus YNL183C, strain NPR1, stronger effect = lower value",0.896
same,normalized growth,"locus YNL207W, strain RIO2, stronger effect = lower value",0.971
same,normalized growth,"locus YNL222W, strain SSU72, stronger effect = lower value",0.975
same,normalized growth,"locus YNL307C, strain MCK1 (second series), stronger effect = lower value",0.96
same,normalized growth,"locus YOL078W, strain AVO1, stronger effect = lower value",0.974
same,normalized growth,"locus YOL136C, strain PFK27, stronger effect = lower value",0.916
same,normalized growth,"locus YOR061W, strain CKA2, stronger effect = lower value",0.923
same,normalized growth,"locus YOR119C, strain RIO1, stronger effect = lower value",0.964
same,normalized growth,"locus YOR231W, strain MKK1, stronger effect = lower value",0.906
same,normalized growth,"locus YOR329C, strain SCD5, stronger effect = lower value",0.966
same,normalized growth,"locus YPL031C, strain PHO85, stronger effect = lower value",0.946
same,normalized growth,"locus YPL153C, strain RAD53, stronger effect = lower value",0.956
same,normalized growth,"locus YPL204W, strain HRR25, stronger effect = lower value",0.931
same,normalized growth,"locus YPL209C, strain IPL1, stronger effect = lower value",0.975
same,normalized growth,"locus YPL256C, strain CLN2, stronger effect = lower value",0.881
same,normalized growth,"locus YPR025C, strain CCL1, stronger effect = lower value",0.968
same,normalized growth,"locus YPR106W, strain ISR1, stronger effect = lower value",0.961
same,normalized growth,"locus YPR111W, strain DBF20, stronger effect = lower value",0.964
same,normalized growth,"strain NNK1, stronger effect = lower value",0.96
same,normalized growth,"strain TSCII, stronger effect = lower value",0.995
